Experimental data from PubChem BioAssay (NCI).
About 83,000 compounds went through this panel and 20% of them were active in at least one assay; those are over-represented in the sample as a whole.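 In brief: 96-well plates, 48 h treatment, single concentration, percent growth endpoint.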 A number with no mark means an inactive call. Activity calls are given as the source filed them. Rule for the calls: active = growth percent below 10; inactive = the rest.

How the values were obtained:
Assay in all cases: NCI-60 one-dose screen, 48 h (100 = growth as untreated, 0 = no growth, -100 = all killed)
Details in all cases: 10 µM unless noted
[1] = system: HCT-15 colon
[2] = system: HT29 colon
[3] = system: SNB-75 CNS
[4] = system: SNB-19 CNS
[5] = system: U251 CNS
[6] = system: PC-3 prostate
[7] = system: SK-MEL-5 melanoma
[8] = system: LOX IMVI melanoma
[9] = system: SK-MEL-28 melanoma
[10] = system: UACC-62 melanoma

Row | SMILES | growth [1] | growth [2] | growth [3] | growth [4] | growth [5] | growth [6] | growth [7] | growth [8] | growth [9] | growth [10]
1 | CCCCOc1nc2ccc(C)cc2cc1/C=C/C(=O)/C=C(O)/C=C/c1cc2cc(C)ccc2nc1OCCCC | 110% | 101% | 92.7% | 96.2% | 88.3% | 99% | 105% | 91.6% | 107% | –
2 | CCN(CC)CCCC(C)Nc1c(-c2ccccc2)cnc2cc(Cl)ccc12 (stereo not given) | 29.5% | -33.5% (active) | 132% | 101% | 58.1% | 64.5% | 55.3% | – | 15.3% | 97.2%
3 | O=C(/C=C/c1ccccc1)c1c[nH]c2ccccc2c1=O | 4.67% (active) | 8.44% (active) | -15.6% (active) | 16.3% | 11.6% | 26.7% | 43.4% | – | 66.4% | 29.2%
4 | CC(C)CCSc1nc(-c2ccc(F)cc2)c(C#N)c(N2CCN(C)CC2)n1 | 83.6% | 82.2% | 73% | 91.7% | 77.6% | 65% | 90.4% | – | 96.5% | 87.2%
5 | O=c1c2cc(Cl)ccc2oc2ccc(OCCCCCN3CCCCC3)cc12 | -14.7% (active) | -27.9% (active) | 102% | 77.5% | 46% | 69.1% | -26.2% (active) | – | 12% | -52.7% (active)
6 | CCCCCCCCCCCCCC1=NC(C)(C)CN1C(C)C | -65.1% (active) | -57.5% (active) | -41.1% (active) | 28.9% | -63.5% (active) | -37.6% (active) | -86.7% (active) | – | -73% (active) | -70.8% (active)
7 | Clc1ccc(C2=NN[C@H](c3cn(-c4ccccc4)nc3-c3ccccc3)C2)cc1 | 70.5% | 69.5% | 41% | 76.9% | 49.3% | 36.7% | 80.8% | – | 39% | 76.5%
8 | CCNCCCn1c2c(c3ccc(Cl)cc3c1=O)C(=O)c1cc(OC)cnc1-2 | -58.2% (active) | -76.3% (active) | 19.4% | 28.8% | -93.8% (active) | 40% | 18.3% | – | 70.5% | 14.4%
9 | COc1cc(Nc2ncccc2/C=C/C(=O)c2cc(OC)c(OC)c(OC)c2)cc(OC)c1OC | 74.2% | 67.8% | 67.9% | 80.2% | 50.8% | 74.1% | 53.9% | – | 90.5% | 65.8%
10 | CCC(=O)NC1=C(Cl)C(=O)C(NC(=O)CC)=C(Cl)C1=O | 101% | 106% | 107% | 115% | 92.8% | 91.4% | 96.3% | 66.6% | -1.93% (active) | –
11 | c1cc2c(cc1-c1cnc3nonc3n1)OCO2 | 57.1% | 109% | 96.8% | 92.6% | 94.2% | 56.8% | 91.2% | – | 104% | 66%
12 | O=[N+]([O-])c1ccc(N/N=C\c2ccc(O)cc2O)nc1 | 29.8% | 90.2% | 53.6% | 58.6% | 28.4% | 49.5% | 13.7% | – | 64.1% | 43.9%
13 | Cc1ccc(Nc2cccc3ccccc23)cc1 | 79.1% | 83.9% | 79.7% | 90.3% | 90.8% | 73.9% | 96.1% | – | 98.5% | 85.4%
14 | CCN1CCN(Cc2ccc(NC(=O)Nc3ccc(-n4ccc5c(NC(=O)c6ccccc6)nccc54)cc3)cc2C(F)(F)F)CC1 | -6.13% (active) | -35.3% (active) | -88.2% (active) | -14% (active) | -75.8% (active) | 54.6% | -97.6% (active) | – | -96.7% (active) | 41.3%
15 | O=C(O)CSc1ccc(NCc2oc(CO)cc(=O)c2O)cc1 | 107% | 99.5% | 87% | 110% | 103% | 98.8% | 99.8% | – | 104% | 102%
16 | COc1ccc(-c2cc(C(=O)Nc3ccc(C)cc3)nc3[nH]c(=O)sc23)cc1 | 63.8% | 81.4% | 102% | 57.7% | 56.2% | 73.8% | 37.2% | – | 70% | 31.3%
17 | COc1cc(/C=C\c2cc(/C=C\c3ccc(O)c(OC)c3)n(C(=O)Nc3ccc(C(F)(F)F)cc3)n2)ccc1O | 25.5% | 3.5% (active) | 71.8% | 48.7% | 9.71% (active) | 38% | 35.4% | – | 58% | 31.1%
18 | COc1ccc(NC(=O)Cn2c(=O)sc3c(-c4ccc(Cl)cc4)cc(-c4ccc(Cl)cc4)nc32)cc1 | 93.3% | 82.7% | 89.5% | 105% | 103% | 95.4% | 98.6% | – | 103% | 85.6%
19 | CCN(CC)c1ccc(/C=N/NC(=O)C[N+](C)(C)C)cc1 | 101% | 103% | 93.8% | 113% | 102% | 95.7% | 104% | – | 108% | 101%
20 | COc1cc(C)c(Cl)cc1C1=NN(c2ccc(S(N)(=O)=O)cc2)C(/C=C/c2ccccc2)C1 (stereo not given) | 35.1% | 23.2% | 65.2% | 38.6% | 18.3% | 7.54% (active) | 64.9% | 51.6% | 88.1% | –
21 | C=C1C(=O)O[C@H]2[C@H]1CC/C(COC(=O)NCc1cn(C)c3ccccc13)=C\CC[C@@]1(C)O[C@@H]21 | -45.8% (active) | -62% (active) | 50% | 54.2% | 0.165% (active) | 8.71% (active) | 10.6% | – | -14.6% (active) | -41% (active)
22 | CN(C)c1nc(-c2cccs2)n2nc(-c3ccc(Cl)cc3)cc2n1 | 92% | 33.2% | -50.4% (active) | 21.1% | 7.58% (active) | 47.1% | 64.2% | – | 79.2% | 70.7%
23 | C=C(C)[C@@H]1CC[C@]2(C(=O)NS(=O)(=O)c3ccccc3)CC[C@]3(C)[C@H](CC[C@@H]4[C@@]5(C)CC[C@H](OC(=O)NS(=O)(=O)c6ccccc6)C(C)(C)[C@@H]5CC[C@]43C)[C@@H]12 | 5.41% (active) | 20.8% | 45.3% | 14.4% | 13% | 7.83% (active) | -24.6% (active) | 4.7% (active) | -16.3% (active) | –
24 | CNC1=C([N+](=O)[O-])C(c2ccccc2O)C(C#N)=C(c2cccs2)O1 (stereo not given) | 88.5% | 105% | 84.2% | 102% | 91.5% | 97.7% | 97% | – | 93.3% | 89.3%
25 | CC(C)(C)OC[C@@H]1N=C(c2ccc(Br)cc2)Nc2nc3ccccn3c2C1=O | 44.1% | 21.8% | 77.4% | 76.5% | 63.5% | 53.4% | 38.4% | – | 68.6% | 53.6%
26 | O=C(Nc1ccc(Br)cc1)Nc1cccc(Br)c1 | 15.4% | 28.2% | 85% | 29.2% | 28.4% | 4.68% (active) | 65.3% | – | 43.7% | 5.82% (active)
27 | COc1ccc(Nc2nc(N)nc3c(=O)[nH]ccc23)cc1 | 109% | 103% | 107% | 101% | 115% | 81.5% | 111% | 102% | – | –
28 | CC(=O)Nc1c(Br)cc2c(c1Br)Cc1cc(Br)ccc1-2 | 91.7% | 52.8% | 74.3% | 79.4% | 12.8% | 67.8% | 88.2% | – | 98.3% | 72.2%
29 | COC1(OC)C2(Cl)CCC1(Cl)C(Cl)=C2Cl | 95% | 101% | 95.6% | 105% | 97.8% | 100% | 102% | – | 107% | 101%
